The campaign covered roughly 65,000 compounds. About 450 (0.69%) were called active. Many of the other results were omitted from the sample, so actives are more common in it than they were. A number with no mark means an inactive call.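 The calls were made as follows: active = HER2 level under 5% of the carrier-only control; inconclusive = no clear call, values can overlap the other calls; inactive = the rest.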

This is an account of results in PubChem BioAssay AID645 (SRMLSC, 2007).

In this experiment the target is Receptor tyrosine-protein kinase erbB-2 (Homo sapiens) (UniProt P04626). The experiment is described as follows: inhibitors of Her2 protein expression, primary screen, SKBR-3 cells, AlphaScreen, 66K library (AID 645).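 Also: 100% = DMSO carrier and 0% = 500 nM PU-H71 HSP90 inhibitor; lower value means stronger loss of Her2 protein.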 Particulars: SKBR-3 HER2 protein level, 18-24 h, at 10 µM, active compounds read low. In general terms: In Alpha technology, singlet oxygen from a donor bead excites a nearby acceptor bead.
Sequence of Receptor tyrosine-protein kinase erbB-2 (Homo sapiens) (P04626 whole entry, looked up): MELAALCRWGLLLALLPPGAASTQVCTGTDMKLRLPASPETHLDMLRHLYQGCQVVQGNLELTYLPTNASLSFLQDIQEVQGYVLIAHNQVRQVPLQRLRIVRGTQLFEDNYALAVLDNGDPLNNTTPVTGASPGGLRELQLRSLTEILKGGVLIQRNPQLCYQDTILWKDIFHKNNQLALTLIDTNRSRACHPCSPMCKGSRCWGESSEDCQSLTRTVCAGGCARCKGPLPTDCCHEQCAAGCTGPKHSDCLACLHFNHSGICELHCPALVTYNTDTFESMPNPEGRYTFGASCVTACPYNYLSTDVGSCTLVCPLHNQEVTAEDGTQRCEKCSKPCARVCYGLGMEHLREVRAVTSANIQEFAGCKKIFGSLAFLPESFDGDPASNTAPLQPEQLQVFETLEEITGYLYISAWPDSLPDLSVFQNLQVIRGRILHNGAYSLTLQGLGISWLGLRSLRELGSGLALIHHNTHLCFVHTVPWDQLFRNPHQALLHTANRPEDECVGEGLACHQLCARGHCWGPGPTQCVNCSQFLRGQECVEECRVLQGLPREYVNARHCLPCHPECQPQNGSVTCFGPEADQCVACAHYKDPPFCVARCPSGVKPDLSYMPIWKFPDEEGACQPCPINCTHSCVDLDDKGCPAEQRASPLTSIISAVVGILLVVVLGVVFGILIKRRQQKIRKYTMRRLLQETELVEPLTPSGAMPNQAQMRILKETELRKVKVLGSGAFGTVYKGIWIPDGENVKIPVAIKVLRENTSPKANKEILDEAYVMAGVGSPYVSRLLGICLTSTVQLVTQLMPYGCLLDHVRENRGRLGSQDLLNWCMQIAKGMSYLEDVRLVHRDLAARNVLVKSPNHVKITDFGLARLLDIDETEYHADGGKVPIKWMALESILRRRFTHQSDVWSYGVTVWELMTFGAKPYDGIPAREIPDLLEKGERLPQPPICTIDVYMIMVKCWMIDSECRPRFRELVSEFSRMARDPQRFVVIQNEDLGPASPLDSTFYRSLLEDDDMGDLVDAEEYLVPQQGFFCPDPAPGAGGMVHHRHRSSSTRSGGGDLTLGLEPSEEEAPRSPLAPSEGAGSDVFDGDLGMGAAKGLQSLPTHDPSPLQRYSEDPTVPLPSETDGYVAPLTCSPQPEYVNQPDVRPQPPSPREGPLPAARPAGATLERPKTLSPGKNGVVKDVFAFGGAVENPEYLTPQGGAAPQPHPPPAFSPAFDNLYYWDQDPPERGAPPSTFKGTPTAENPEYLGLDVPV
With `CC(=O)c1c(O)n(C2CCCCCC2)c(=O)[nH]c1=O`, the HER2 level % of control was 69.8%.

Consider `CC(=NCC1CCCO1)c1c(O)n(-c2ccccc2)c(=O)[nH]c1=O` (stereo not given), for which the HER2 level % of control was -16.3% (active).

On to `CCC(=NCCCO)c1c(O)n(-c2ccc(OC)cc2)c(=O)[nH]c1=O`, for which the HER2 level % of control was 92.7%.

As for `CC(=O)N1CN2CN(C(C)=O)CC(C(=O)c3ccc(Br)cc3)(C2)C1`, the HER2 level % of control was 119%.

`Cc1ccc(Cn2nnnc2CN2CCC(n3nnc4ccccc43)CC2)cc1`: the HER2 level % of control is 69.1%.
